In PubChem BioAssay AID504441 (Broad Institute, 2011) one finds inhibition data, which are given here for 86 molecules.

SMILES strings stand for the structures. Screen size: about 310,000 compounds; about 1,300 (0.42%) were called active. Rule as the data show it: active = inhibition above about 50%; inactive = the rest. The full list was thinned out, with actives kept by preference.

The target in the experiment is Dual specificity tyrosine-phosphorylation-regulated kinase 1A (Rattus norvegicus) (UniProt Q63470). As to the kind of experiment: inhibition of Dyrk1A kinase activity – biochemical, single point, plate reader, primary screen (AID 504441).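 Also: plate controls were vehicle with enzyme for no effect and no enzyme for full effect.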 As to conditions: ADP-Glo luminescence, NFATc1 peptide, at 12.5 µM, active compounds read high. (In ADP-Glo the light output rises with the ADP produced.)
One may read the inhibition as the relative decrease from the control value, in per cent. For the molecule `COC1=CC(=O)OC(C)(c2ccccc2)C1` (stereo unspecified), the inhibition was 1.06% (inactive).
To `Cc1c(NS(=O)(=O)c2cccc(C(=O)Nc3ccc(SC(F)F)cc3)c2)c(=O)n(-c2ccccc2)n1C` belongs -4% (inactive); to `COc1ccc(CCC(=O)Nc2ccc(Cl)c(S(=O)(=O)N3CCOCC3)c2)cc1OC`, -1.66% (inactive); to `CCc1n[nH]c(=S)n1/N=C/c1c[nH]c2ccc(Br)cc12`, 50.2% (active).
For `CCOc1ccc(CCNC(=O)CCc2nnc3ccc(N4CCCC4)nn23)cc1OCC` the value was 17.6% (inactive).
For the molecule `COc1ccc(Oc2cn[nH]c2-c2ccc(OC)cc2O)cc1`, the inhibition is 11.8% (inactive).
To `O=C1/C(=C/c2ccc3c(c2)OCO3)Oc2cc(OCC(=O)N3CC(O)C[C@H]3C(=O)O)ccc21` (stereo partly specified) belongs 70.2% (active); to `O=C(NCC1CCCCC1)NCC1CCCCC1`, 7.91% (inactive).
For `O=C(Nc1cccc2ncccc12)c1ccc(-c2ccc(Cl)cc2Cl)o1` the value was 12.4% (inactive); for `O=C1C(Cl)=C(Oc2ccccc2)C(=O)c2ccccc21`, 35.4% (inactive).
For `Cc1ccc(-n2c(C)cc(/C=N/Nc3ccc([N+](=O)[O-])cn3)c2C)c(C)c1` the value was -4.85% (inactive).
As for `O=S(=O)(Cc1ccc(Cl)cc1Cl)c1ccc(Cl)cc1`, the inhibition is -0.684% (inactive).
To `c1coc(CNc2ncnc3ccccc23)c1` belongs 6.44% (inactive); to `O=C(Nc1ccc2ccccc2c1[N+](=O)[O-])c1ccccc1`, 3.22% (inactive); to `CCOc1cccc(/C=N/N2C(=O)CSC2=S)c1O`, 6.88% (inactive).
For `COc1ccc(-c2nc3cc(C)ccn3c2NC2CCCCC2)cc1SC1CCCCC1` the value was 1.83% (inactive); for `COc1ccc2c(Cl)c(C(=O)NCc3ccco3)sc2c1`, 54.5% (active).
To `O=C(Cc1ccc(Cl)c(Cl)c1)Nc1ccc(SC(F)F)cc1` belongs -0.116% (inactive); to `CCOC(=O)Cn1c(-c2cccnc2Cl)nc2ccccc21`, 80.1% (active); to `COC[C@@H]1NS(=O)(=O)c2ccc(Br)cc2O[C@H]1c1ccccc1`, 7.26% (inactive).
Take `O=C(NNC(=O)c1ccccc1O)c1ccccc1O`: the inhibition is -1.63% (inactive).
To `O=C1C2C3C=CC(C3)C2C(=O)N1c1ncc([N+](=O)[O-])s1` (stereo unspecified) belongs -1.64% (inactive); to `C[C@@H]1O[C@@H](OC[C@H]2O[C@@H](Oc3c(-c4ccc(O)cc4)oc4cc(O)cc(O)c4c3=O)[C@H](O)[C@@H](O)[C@@H]2O)[C@H](O)[C@H](O)[C@H]1O`, 66.5% (active).
For `CC(C)Sc1nc(N)nc2c1ncn2C1OC(CO)C(O)C1O` (stereo unspecified) the value was -4.63% (inactive); for `O=C(CC1SCCNC1=O)Nc1ccc(Cl)c(Cl)c1` (stereo unspecified), -4.03% (inactive).
To `Cc1cccc(-c2nc(Nc3ccc(O)cc3)c3ccccc3n2)c1` belongs 62% (active); to `CCn1c(=O)c2cc(C(=O)Nc3cccc(C(C)=O)c3)sc2c2ccccc21`, -0.698% (inactive); to `CC(=O)OC1CCC2C3CCC4=C(CC(F)C(=O)C4)C3CCC12C` (stereo unspecified), -2.02% (inactive).
Turning to `O=C1NC(=O)C(CCc2ccccc2)(c2ccccc2)N1` (stereo unspecified), the inhibition is -4.85% (inactive).
Turning to `COc1ccc2oc(N)c(C=O)c(=O)c2c1`, the inhibition is 59.5% (active).
For `C[C@H]1CN([C@@H](C)CO)C(=O)Cc2cc(NC(=O)Cc3ccccc3)ccc2O[C@H]1CN(C)S(=O)(=O)c1cccs1` the value was -0.989% (inactive).
For `CSc1ncnc2c1ncn2CC(=O)C1CCC2C3CCC4=CC(=O)CCC4(C)C3CCC12C` (stereo unspecified) the value was 5.41% (inactive); for `CCOc1cc(/C=C2\SC(N3CCCC(C)C3)=NC2=O)ccc1O` (stereo unspecified), 31.5% (inactive); for `CN(c1ccc(O)cc1)c1nc(-c2cccnc2)cs1`, 3.73% (inactive).
For `C[n+]1cccc(C(=O)O)c1` the value was 0.48% (inactive); for `C#CCOCCOCCOCCNc1nc(N2CCN(C(=O)Cn3cc(CCO)nn3)CC2)nc(N2CCN(C(=O)Cn3cc(CCCN=C(N)N)nn3)CC2)n1`, 4.84% (inactive).
Take `CCOC(=O)N(Cc1ccccc1)C1CC1`: the inhibition was -0.945% (inactive).
To `COc1cc2[nH]c(O)c(C=O)c2cc1OC` belongs 3.93% (inactive); to `O=C(Cc1ccc([N+](=O)[O-])cc1)NCCc1ccc2c(c1)OCO2`, 3.06% (inactive); to `N#CC1=C(N)Oc2cc(N)ccc2C1c1ccccc1` (stereo unspecified), 0.0153% (inactive).
Regarding `CC(=O)C1C(c2cccc(Oc3ccccc3)c2)NC(=O)NC1(O)C(F)(F)F` (stereo unspecified), the inhibition was -5.37% (inactive).
To `COC(=O)C1=C(C)N(Cc2ccccc2)C(=NCCCOC(C)C)N[C@H]1c1ccccc1` belongs -6.8% (inactive); to `CCc1cc2c(N3CCN(c4nnc(CC)s4)CC3)ncnc2s1`, 25.4% (inactive).
To `CC(=O)Nc1cccc(Nc2nc(-c3cccs3)nc3ccccc23)c1` belongs 26.8% (inactive); to `Nc1nonc1-n1nnc(C(=O)N/N=C\c2ccncc2)c1CN1CCCCC1`, 77.4% (active).
For `CC(=O)Oc1ccc2c(C)c(CC(C)O)c(=O)oc2c1` (stereo unspecified) the value was 2.53% (inactive); for `Cc1ccc(/C=C(\C#N)C(=O)Nc2cccc3ncccc23)o1`, 84.4% (active); for `Nc1nonc1-n1nnc(C(=O)N/N=C/c2ccccc2O)c1CN1CCCC1`, 14.8% (inactive).
Regarding `COCCN(C(=O)C(C)N1C(=O)c2ccccc2C1=O)c1c(N)n(CC(C)C)c(=O)[nH]c1=O` (stereo unspecified), the inhibition is -2.22% (inactive).
To `Cc1ccnc(NS(=O)(=O)c2ccc(NC(=O)c3oc4ccccc4c3C)cc2)n1` belongs 28.5% (inactive).
To `CCOCCCNC(=O)C(NC(=O)c1ccc(=O)[nH]c1)c1ccc(C)cc1` (stereo unspecified) belongs 4% (inactive); to `O=C(NC(Nc1nc2ccc([N+](=O)[O-])cc2s1)(C(F)(F)F)C(F)(F)F)c1ccccc1`, 73.9% (active).
For `CC(=NNC(=S)N1CCCCCC1)c1ccccn1` the value was 0.973% (inactive).
`CCOc1cc(/C=C2\SC(N3CCCCC3)=NC2=O)ccc1O`: the inhibition was 62.2% (active).
To `Cc1nn(-c2ncccn2)c2c1C(=O)CC(C)(C)C2Br` (stereo unspecified) belongs 6.11% (inactive).
In the case of `CC(NC(=O)c1ccccc1)C(=O)OCC(=O)Nc1cccc(S(=O)(=O)N2CCCC2)c1` (stereo unspecified), the inhibition is 1.68% (inactive).
Take `O=C1c2ccccc2C(=O)C1C(=O)C1CC1`: the inhibition is -4.93% (inactive).
For `NC(=O)C1CCN(C(=O)c2cc(S(=O)(=O)N3CCN(c4ccccc4)CC3)ccc2Cl)CC1` the value was 8.45% (inactive); for `COc1ccc(NC(=O)CCN2C(=O)/C(=C/c3ccc4c(c3)OCO4)SC2=S)cc1`, -2.32% (inactive).
As to `COc1ccc(C(CNC(=O)c2cccc(S(=O)(=O)Nc3ccc(Br)cc3)c2)N(C)C)cc1` (stereo unspecified), the inhibition was -0.345% (inactive).
To `CCc1ccc(C(=O)C(C)OC(=O)CN2C(=O)NC3(CCCC3)C2=O)cc1` (stereo unspecified) belongs 0.139% (inactive); to `CC/C(=C(/c1ccccc1)c1ccc(OCC[N+](C)(C)C)cc1)c1ccccc1`, 7.18% (inactive).
To `CN1CCN(/N=C/c2ccc(-c3ccc([N+](=O)[O-])cc3)o2)CC1` belongs 4.45% (inactive); to `COc1ccc(C(=O)N(C)Cc2ccc(OC)c(OC)c2OC)cc1S(=O)(=O)N1CCOCC1`, -3.97% (inactive); to `O=C(NCCc1ccccc1)C1CCN(S(=O)(=O)c2ccc(Br)s2)CC1`, 60.5% (active).
For the molecule `O=C(O)c1cc(Cl)c(Cl)cc1C(=O)Nc1cccc2ncccc12`, the inhibition was 31.9% (inactive).
For `CCOC(=O)c1cccc(NC(=O)CCc2nnc3ccc(N4CCOCC4)nn23)c1` the value was 2.86% (inactive).
For `CC(=O)Nc1cccc(-c2nc3ccccc3s2)c1C` the value was -0.865% (inactive).
Regarding `CC(=O)Nc1cccc(-c2csc(Nc3cccc(C)n3)n2)c1`, the inhibition is 9.85% (inactive).
To `CCC1([N+](=O)[O-])COC(c2ccc(C(C)C)cc2)OC1` (stereo unspecified) belongs -3.06% (inactive); to `CSc1ccc(S(=O)(=O)N2CCC(C(=O)NCCc3ccccc3)CC2)cc1`, -0.684% (inactive).
For `CN(O)C(=S)c1ccccc1`, the inhibition was -0.499% (inactive).
To `O=C(OCC1OC(Oc2ccc(O)cc2)C(O)C(O)C1O)c1ccccc1` (stereo unspecified) belongs 13.6% (inactive).
To `Nc1nc(SCc2ccc([N+](=O)[O-])cc2)c2ncn(C3OC(CO)C(O)C3O)c2n1` (stereo unspecified) belongs 56.9% (active); to `Oc1[nH]c2ccccc2c1N=Nc1c(F)c(F)c(F)c(F)c1F`, 4.41% (inactive).
To `CC(C)(C)OC(=O)N1CCC(C(=O)Nc2cccc(C(=O)NCCc3ccccc3)c2)CC1` belongs -16.9% (inactive).
On to `Oc1ccc(-c2nc3ccccc3nc2-c2ccc(O)cc2O)c(O)c1`, for which the inhibition is 76.3% (active).
To `CNN/C(N=Cc1ccc([N+](=O)[O-])s1)=N\S(=O)(=O)c1cc(C)c(Cl)cc1SCc1ccccc1` belongs 1.25% (inactive).
To `CC(C)OC(=O)c1ccc(NCc2cc(O)ccc2O)cc1Cl` belongs 0.287% (inactive); to `C=C(C)Cn1c(N2CCCC2)nc2c1c(=O)[nH]c(=O)n2C`, -3.28% (inactive).
For `O=C(NC1=CC(=O)c2ccccc2C1=O)c1ccccc1` the value was -0.529% (inactive); for `CCn1c(-c2cccnc2Cl)nc2cc(C)c(C)cc21`, 2.9% (inactive).
With `COc1ccc(-c2cc(=O)c3c(O)cc(O[C@@H]4O[C@H](CO[C@@H]5O[C@@H](C)[C@H](O)[C@@H](O)[C@H]5O)[C@@H](O)[C@H](O)[C@H]4O)cc3o2)cc1O`, the inhibition is -6.42% (inactive).
To `O=C1CCN(Cc2ccccc2)CCN1[C@H](CSc1ccccc1)c1ccccc1` belongs 7.38% (inactive); to `O=C(OCCOc1ccccc1Cl)c1cc(S(=O)(=O)N2CCCCC2)ccc1N1CCOCC1`, -7.28% (inactive).
To `NS(=O)(=O)c1ccc(-c2ccc(/C=C3\SC(=O)NC3=O)o2)cc1` belongs 87.9% (active).
